The campaign covered roughly 16,000 compounds. About 5,800 (36%) were called active. Roughly 23% stayed inconclusive and do not appear here. Calls follow the shape of the dose curve; as a rule, active = well fitted curve in the direction sought with a large enough effect; inconclusive = small, poorly fitted or top-dose-only effect, or effect the other way; inactive = no such curve, though single readings can be large or run the other way. This is one part of the list.
The compounds below were run against Cytochrome P450 2C19 (Homo sapiens) (UniProt P33261) (assay: Cytochrome panel assay with activity outcomes). Settings: recombinant CYP, pro-luciferin dealkylation, luminescence, p450-cyp2c19; series mostly up to 57.1 µM; activity, negative = inhibition: at the top concentration.
Cytochrome P450 2C19 (Homo sapiens), sequence (P33261 whole entry, looked up): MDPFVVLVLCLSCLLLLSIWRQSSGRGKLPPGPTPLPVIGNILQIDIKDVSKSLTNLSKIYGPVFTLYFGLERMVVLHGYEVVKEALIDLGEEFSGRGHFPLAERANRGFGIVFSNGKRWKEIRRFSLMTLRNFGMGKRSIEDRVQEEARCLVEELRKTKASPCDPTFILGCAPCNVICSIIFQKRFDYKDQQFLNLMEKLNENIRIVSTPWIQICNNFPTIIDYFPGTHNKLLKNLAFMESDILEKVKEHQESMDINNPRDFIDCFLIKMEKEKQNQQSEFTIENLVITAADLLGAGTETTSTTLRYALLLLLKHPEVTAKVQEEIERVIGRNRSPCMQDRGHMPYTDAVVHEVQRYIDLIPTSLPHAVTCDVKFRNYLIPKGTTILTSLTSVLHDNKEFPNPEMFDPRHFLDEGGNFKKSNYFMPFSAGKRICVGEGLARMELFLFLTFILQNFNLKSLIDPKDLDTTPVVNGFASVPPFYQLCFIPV
% is scaled to controls: 0 for no effect and ±100 for the full control effect.

activity, negative = inhibition, inactive:
CO[C@@H]1COC(=O)[C@H]2CCCN2C(=O)[C@@H](C)COC(=O)C/C=C\[C@H]1C 91.7% [at 11.4 µM], CCOC(=O)c1sc2c(c1C)c(=O)c(C(=O)OCC)cn2CC -25.8%, Cc1ccccc1OCC(=O)Nc1sc(C(=O)Nc2cccc(C)c2C)c(C)c1C#N 4.91%, CCOc1ccc(-c2c[n+](=O)c3c(n2[O-])CCCC3)c(OCC)c1 -9.98%, COc1cc(C(=O)Nc2nc3ccc4nc(C)sc4c3s2)cc(OC)c1OC 4.14%, COc1ccc(OC)c(NC(=O)c2cc3n(n2)C(C(F)(F)F)CC(c2ccc4c(c2)OCO4)N3)c1 (centres undefined) -10.9%, CO[C@@H]1COC(=O)C/C=C\[C@@H](C)COC(=O)[C@H](COCc2ccccc2)NC(=O)C/C=C\[C@H]1C -16.4% [at 11.4 µM], COC(=O)c1[nH]c2cccc(OC)c2c1NC(=O)CN(C)CC1OCCO1 -23%, NS(=O)(=O)c1ccc(N=C2C(=O)Nc3ccccc32)cc1 -2.67% [at 11.4 µM], O=C(O)c1cccc(CN2CCCCC2)c1 9.75% [at 11.4 µM], CC(=O)N1CCc2cc(S(=O)(=O)CCC(=O)Nc3c(C)n(C)n(-c4ccccc4)c3=O)ccc21 -11.7%, COC(Cc1nnc(SC)n1-c1ccccc1)OC -17%, O=C(c1ccco1)N1CCC[C@@]2(CCN(C(c3ccccc3)c3ccccc3)C2)C1 -43.7%, CC(C)NC(=O)N1CCC2(CC1)CCN(C(=O)c1ccco1)CC2 18%, C[C@]1(C2CCCC2)Cc2cc(OCC(=O)O)c(Cl)c(Cl)c2C1=O 42.7%, N#Cc1ccc(CN2CCC3(CC2)CCN(C(=O)c2ccncc2)CC3)cc1 33.2%, CCCOc1ccc(C(=O)NNC(=S)NC(=O)c2cc(-c3ccccc3)nc3ccccc23)cc1 -21.5%, O=c1c(-c2ccc(F)c(F)c2)nc2cncnc2n1C1CC1 -7.87%, C[N+]1(CCC[N+]2(C)C[C@H]3[C@H](C2)[C@H]2C=C[C@@H]3CC2)CCOCC1 (some centres undefined) -6.43% [at 11.4 µM], Cc1cc2c(cc1S(N)(=O)=O)S(=O)(=O)CCC2 13.4% [at 25.6 µM], COCCCNC(=O)CCC(=O)Nc1ccc2nc(N3CCOCC3)cc(C)c2c1 30.1%, Cc1ccccc1C(=O)NNC(=O)c1ccc(F)cc1 -21.3%, O=C(c1cc(C(F)(F)F)cc(C(F)(F)F)c1)N1CCC[C@@]2(CCN(c3ccncc3)C2)C1 0.411%, O=C(O)CCC(=O)c1ccc2sc3ccccc3c2c1 9.52% [at 11.4 µM], CCC(=O)NC(NCC1CCCO1)C(Cl)(Cl)Cl (centres undefined) -28.2%, CCCC[C@]1(C2CCCC2)Cc2cc(OCC(=O)O)c(Cl)c(Cl)c2C1=O 14.2%, Cc1cc2c(=O)[nH]c(N)nc2nc1C 20.6% [at 11.4 µM], NC(=O)N[C@H]1NC(=O)NC1=O -5.57% [at 25.6 µM], CC(Oc1ccc(O)cc1)(P(=O)(O)O)P(=O)(O)O 29%, CCC(=O)[C@@]1(C)[C@H](C)C[C@@H]2[C@@H]3CCC4=CC(=O)C=C[C@@]4(C)[C@H]3[C@H](O)C[C@]21C -27.9% [at 25.6 µM], Cc1ccc(-n2c(SCc3ccc([N+](=O)[O-])cc3)nc3ccccc3c2=O)cc1 -12.2%, O=[N+]([O-])c1ccc(/C=N/Nc2cc(Cl)nc(-c3ccccc3)n2)cc1 17.3%, Nc1nnc(CC(=O)N/N=C/c2cccc([N+](=O)[O-])c2)s1 -11.2%, COc1ccc(NC(=O)N2CCCC3(CCN(C(=O)c4csnn4)CC3)C2)cc1 -7.72%, O=C(O)c1c[nH]c2cc(OCc3ccccc3)ccc2c1=O 0.142% [at 11.4 µM], Cc1cc2c(nc1C)CCCCN2C[C@H](C)O/N=C\[C@@H](C)[C@H](OCc1ccccc1)C(C)C -20.8% [at 11.4 µM], COCC(=O)N1CCN(c2ccc([N+](=O)[O-])cc2)CC1 -7.34%, CC[N+](CC)(CC)CC -13.4%, COc1ccc(S(=O)(=O)NCCC(=O)NCc2ccc(F)cc2)cc1 -27.1%, O=c1c2ccccc2nc2n1CCC2 -19.1%, c1ccc2c(CC3=NCCN3)cccc2c1 -5.96% [at 25.6 µM], Cc1c(/C=N/NC(=O)c2ccc3c(c2)OCO3)cnn1C -22.6%, COc1cc2nc(N3CCN(C(=O)[C@@H]4CCCO4)CC3)nc(N)c2cc1OC 20.7% [at 25.6 µM], Cc1ncc(COP(=O)(O)O)c(C)c1O 11.9% [at 11.4 µM], Cn1cccc1C(=O)N1CCC2(CC1)CCN(c1ccncc1)CC2 -34.4%, C/C(CCN1CCCc2nc(C)c(C)cc21)=N\OC[C@@H](C)[C@H](OCc1ccccc1)C(C)C -29.2% [at 11.4 µM], Cc1cc(N2CCN(C)CC2)nc2ccc(NC(=O)CCC(=O)NCc3ccco3)cc12 34.7%, CCC(=O)NC(=S)Nc1ccc(S(=O)(=O)NC(C)=O)cc1 -19.2%, O=c1onc2cnc3ccccc3n12 -36.2%

AC50, active:
COc1ccc(N2C(=O)CC(S/C(N)=N/N=C(\C)c3cccs3)C2=O)cc1 (centres undefined) 7.08 µM, CCOC(=O)CSc1nc2ccccc2c(=O)n1CC1CCC(C(=O)NCc2ccco2)CC1 (centres undefined) 7.08 µM, N#Cc1cccc(-c2cc(-n3ccnc3)ncn2)c1 0.158 µM, O=C(Nc1ccccc1)[C@@]12C[C@@H]1/C(=N/O)c1ccccc1O2 10 µM, CS(=O)(=O)Nc1cccc(-c2cncnc2NCc2cccnc2)c1 3.16 µM, Cc1ccccc1-c1cc(Nc2ccccc2)ncn1 3.16 µM, FC(F)(F)c1ccccc1-c1cncnc1NCc1cccs1 20 µM, COc1ccc(CNC(=O)c2cnc(C)cn2)cc1 14.1 µM, Cn1c(OCc2ccc3c(c2)OCO3)nc2c1c(=O)n(Cc1ccc(Cl)c(Cl)c1)c(=O)n2C 10 µM, Cc1c(-c2c(C#N)c(N)nc3c2CCCCCC3)cnn1C 14.1 µM, Cc1cc(C(=O)N[C@@H](c2ccccc2)[C@]2(C)C[C@H]2[C@@H](C)C(=O)Nc2ccc3ccccc3c2)n(C)n1 10 µM, Cc1c(NC(=O)CCCOc2ccccc2)cccc1[N+](=O)[O-] 2.51 µM, CCc1cc2c(c(CC)n1)CCC(=O)N2Cc1ccc(-c2ccccc2-c2nn[nH]n2)cc1 5.01 µM, COc1ccc2[nH]cc(CCNc3ncnc4ccc(-c5ccc(C(=O)N(C)C)cc5)cc34)c2c1 7.94 µM, O=C1c2ccccc2C(=O)N1CC(=O)N1c2ccccc2CCc2ccccc21 1.41 µM, c1ccc2c(-n3ccnc3)nc(-c3ccoc3)nc2c1 20 µM, COc1ccc(N2C(=O)c3ccccc3NC2c2ccc(OC)c(CSc3ccccn3)c2)cc1 (centres undefined) 0.891 µM, O=c1c(-c2cccc(F)c2)nc2cncnc2n1-c1ccccc1 15.8 µM, COc1ccccc1NC(=O)CN1CCN(CC(=O)Nc2ccc(OCc3ccccc3)cc2)CC1 0.631 µM, O=C(CN(CC1CCCO1)C(=O)CNS(=O)(=O)c1ccc(Cl)cc1)NCCc1ccccc1 (centres undefined) 31.6 µM, O=[N+]([O-])c1ccc(N2CCN(CCOc3nonc3-c3ccccc3)CC2)c(Cl)c1 4.47 µM, Clc1ccc(CSc2nnc(-c3cccnc3)o2)cc1 3.55 µM, O=[N+]([O-])c1cc(C(F)(F)F)ccc1NCCCCNS(=O)(=O)c1ccc2ccccc2c1 1.78 µM, CC(C)(C)NC(=O)CSC(=Nc1ccc(F)cc1)NC#N 2.82 µM, COC(=O)c1ccc(CSc2nc3cc(Cl)ccc3s2)o1 3.16 µM, O=c1ccc(NS(=O)(=O)c2ccccc2)cn1Cc1ccc(Cl)c(Cl)c1 0.2 µM, O=S(=O)(c1ccccc1)N1CCC2(CCCN(c3ncccn3)C2)CC1 0.398 µM, CC(C)(C)C(=O)OCc1cn(-c2ccc(Cl)cc2)nn1 8.91 µM, COc1ccccc1/C=N/NC(=O)CC(=O)Nc1ccc(Cl)c(Cl)c1 11.2 µM, CCCC[C@@H]1C[C@H]1C(NC(=O)c1cccs1)c1ccccc1C(F)(F)F (some centres undefined) 0.631 µM, CC(O)(CS(=O)(=O)Cc1ccccc1Cl)C(=O)Nc1cccc(C(F)(F)F)c1 (centres undefined) 2.82 µM, COc1ccccc1-c1ccc2ncnc(N3CCOCC3)c2c1 1.26 µM, CC(=O)NCCNc1ncnc2ccc(-c3ccc4c(c3)OCO4)cc12 6.31 µM, O=C(NC1CCCC1)c1cnn2c(C(F)(F)F)cc(-c3ccco3)nc12 11.2 µM, Clc1cccc(Oc2cnc3ccccc3n2)c1 3.55 µM, COc1ccc(NC(=O)c2ccc(COc3ccccc3)o2)cc1 5.62 µM, CC12c3ccccc3C(c3ccccc31)C1C(=O)N(Cc3cccnc3)C(=O)C12 (centres undefined) 1.26 µM, Cc1ccc(/C(O)=C2/C(=O)C(=O)N(CCCn3ccnc3)C2c2ccccn2)cc1 (centres undefined) 2.82 µM, Cc1ccc(NC(=O)C2(NC(=O)c3cccc(N4C(=O)CSC4c4ccccc4)c3)CCCCC2)cc1 (centres undefined) 28.2 µM, O=[N+]([O-])c1ccc2nc(-c3ccccc3)n(OCc3ccc(Cl)cc3)c2c1 1.58 µM, Cc1ccc(NC(=O)/C(=C\c2ccc([N+](=O)[O-])cc2)NC(=O)c2ccccc2)cc1 1.41 µM, O=S(=O)(Cc1cc(Oc2ccccc2)nc(-c2ccccc2)n1)c1ccccc1 1.26 µM, O=C(Cc1ccc2c(c1)CCCC2)Nc1ccccc1Br 3.55 µM, O=S(=O)(NCc1cc(-c2ccccc2)no1)c1ccc(Cl)cc1 0.708 µM, CSc1ccccc1N1CCN(C(=O)Nc2ccc3c(c2)NC(=O)CO3)CC1 7.94 µM, CS(=O)(=O)Nc1cccc(-c2nc(Nc3ccncc3)c3ccccc3n2)c1 5.01 µM, CN(C)c1ccc(N=Cc2nc(-c3ccccc3)oc2O)cc1 1.78 µM, O=C1Oc2ccccc2C2(O)C3CCCCCC3C12 (centres undefined) 1.41 µM, Cn1c(SC2=CS(=O)(=O)c3ccccc32)nc2ccccc21 17.8 µM, Fc1ccc(Nc2ccnc(-c3ccccc3C(F)(F)F)n2)cc1 10 µM
